Measurements published in PubChem BioAssay (NCATS).
Results filed as inconclusive are left out. A call without a number means that no potency is given here. The source made the active and inactive calls. Calls come from the whole dose curve; as a rule, active = well fitted inhibition curve with a large enough effect; inconclusive = small, poorly fitted or top-dose-only effect; inactive = flat fitted curve, though single readings scatter.

test system: CP194; test: qHTS profiling for inhibitors of Plasmodium falciparum proliferation (AID 504749); note: nearly all actives have a fitted effect of over 60% in size; details: P. falciparum in erythrocytes, SYBR Green DNA, 72 h; series mostly up to 28.7 µM
Outline: (§1)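 P. falciparum-infected erythrocytes (0.3% parasitemia, 2.5% hematocrit final) were exposed to compounds for 72 h at 37 C in 5% CO2, then lysed with SYBR Green buffer overnight at room temperature; parasite DNA fluorescence was normalized to artemisinin and DMSO controls.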
Potency is the fitted concentration of half-maximal effect.

Structure (SMILES) | Potency
Nc1ccc(S(N)(=O)=O)cc1 | inactive
C[C@H](Cn1cnc2c(N)ncnc21)OCP(=O)(O)O | inactive
CCOc1cc(CC(=O)N[C@@H](CC(C)C)c2ccccc2N2CCCCC2)ccc1C(=O)O | inactive
Oc1ccc(OCc2ccccc2)cc1 | inactive
Cc1cccc(C)c1OCC(=O)N[C@@H](Cc1ccccc1)[C@@H](O)C[C@H](Cc1ccccc1)NC(=O)[C@H](C(C)C)N1CCCNC1=O | 7570 nM (active)
CNC[C@@H](O)[C@@H](O)[C@H](O)[C@H](O)CO | inactive
CCC1=C(C)CN(C(=O)NCCc2ccc(S(=O)(=O)NC(=O)NC3CCC(C)CC3)cc2)C1=O (stereo unspecified) | inactive
COc1cc(OC)c(C(=O)CCCN2CCCC2)c(OC)c1 | inactive
O=P(O)(O)C(O)(Cn1ccnc1)P(=O)(O)O | inactive
c1ccc2[nH]c(-c3cscn3)nc2c1 | inactive
Cc1cc2cc3c(C)cc(=O)oc3c(C)c2o1 | inactive
CC(C)[C@H](N)C(=O)OCCOCn1cnc2c(=O)[nH]c(N)nc21 | inactive
CCCCN(CCCC)CCC(O)c1cc2c(Cl)cc(Cl)cc2c2cc(C(F)(F)F)ccc12 (stereo unspecified) | 32.2 nM (active)
Cc1cc(=O)oc2cc(O)ccc12 | inactive
Nc1cc(C(Cl)=C(Cl)Cl)c(S(N)(=O)=O)cc1S(N)(=O)=O | inactive
C[C@]12CCC(=O)C=C1CC[C@@H]1[C@H]2[C@@H](O)C[C@@]2(C)[C@H]1CC[C@]2(O)C(=O)CO | inactive
Cc1c(OCC(F)(F)F)ccnc1CS(=O)c1nc2ccccc2[nH]1 (stereo unspecified) | inactive
C[Se]CCC(N)C(=O)O (stereo unspecified) | inactive
CN(C)c1ccc2nc3ccc(=[N+](C)C)cc-3sc2c1 | 75.7 nM (active)
O=C(NCCO[N+](=O)[O-])c1cccnc1 | inactive
CCCCc1ccc2nc(NC(=O)OC)[nH]c2c1 | inactive
O=C(O)c1cccc(-c2noc(-c3ccccc3F)n2)c1 | inactive
O=C(O)c1cc(=O)c2c(OCC(O)COc3cccc4oc(C(=O)O)cc(=O)c34)cccc2o1 | inactive
CC1(C)NC(=O)N(c2ccc([N+](=O)[O-])c(C(F)(F)F)c2)C1=O | inactive
O=C(O)CCNC(=O)c1ccc(N=Nc2ccc(O)c(C(=O)O)c2)cc1 | inactive
Cc1ncc([N+](=O)[O-])n1CC(C)O (stereo unspecified) | inactive
Cc1nc2n(c(=O)c1CCN1CCC(c3noc4cc(F)ccc34)CC1)CCCC2 | inactive
N[C@@H](Cc1cc(I)c(Oc2cc(I)c(O)c(I)c2)c(I)c1)C(=O)O | inactive

test system: CP201; test: as above; details: P. falciparum in erythrocytes, SYBR Green DNA, 72 h; series mostly up to 28.7 µM
Outline: as §1

Structure (SMILES) | Potency
Nc1ccc(S(N)(=O)=O)cc1 | inactive
C[C@H](Cn1cnc2c(N)ncnc21)OCP(=O)(O)O | inactive
CCOc1cc(CC(=O)N[C@@H](CC(C)C)c2ccccc2N2CCCCC2)ccc1C(=O)O | inactive
Oc1ccc(OCc2ccccc2)cc1 | inactive
Cc1cccc(C)c1OCC(=O)N[C@@H](Cc1ccccc1)[C@@H](O)C[C@H](Cc1ccccc1)NC(=O)[C@H](C(C)C)N1CCCNC1=O | 10700 nM (active)
CNC[C@@H](O)[C@@H](O)[C@H](O)[C@H](O)CO | inactive
CCC1=C(C)CN(C(=O)NCCc2ccc(S(=O)(=O)NC(=O)NC3CCC(C)CC3)cc2)C1=O (stereo unspecified) | inactive
COc1cc(OC)c(C(=O)CCCN2CCCC2)c(OC)c1 | inactive
O=P(O)(O)C(O)(Cn1ccnc1)P(=O)(O)O | inactive
c1ccc2[nH]c(-c3cscn3)nc2c1 | inactive
Cc1cc2cc3c(C)cc(=O)oc3c(C)c2o1 | inactive
CC(C)[C@H](N)C(=O)OCCOCn1cnc2c(=O)[nH]c(N)nc21 | inactive
CCCCN(CCCC)CCC(O)c1cc2c(Cl)cc(Cl)cc2c2cc(C(F)(F)F)ccc12 (stereo unspecified) | 51 nM (active)
Cc1cc(=O)oc2cc(O)ccc12 | inactive
Nc1cc(C(Cl)=C(Cl)Cl)c(S(N)(=O)=O)cc1S(N)(=O)=O | inactive
C[C@]12CCC(=O)C=C1CC[C@@H]1[C@H]2[C@@H](O)C[C@@]2(C)[C@H]1CC[C@]2(O)C(=O)CO | inactive
Cc1c(OCC(F)(F)F)ccnc1CS(=O)c1nc2ccccc2[nH]1 (stereo unspecified) | inactive
C[Se]CCC(N)C(=O)O (stereo unspecified) | inactive
CN(C)c1ccc2nc3ccc(=[N+](C)C)cc-3sc2c1 | 67.5 nM (active)
O=C(NCCO[N+](=O)[O-])c1cccnc1 | inactive
CCCCc1ccc2nc(NC(=O)OC)[nH]c2c1 | inactive
O=C(O)c1cccc(-c2noc(-c3ccccc3F)n2)c1 | inactive
O=C(O)c1cc(=O)c2c(OCC(O)COc3cccc4oc(C(=O)O)cc(=O)c34)cccc2o1 | inactive
CC1(C)NC(=O)N(c2ccc([N+](=O)[O-])c(C(F)(F)F)c2)C1=O | inactive
O=C(O)CCNC(=O)c1ccc(N=Nc2ccc(O)c(C(=O)O)c2)cc1 | inactive
Cc1ncc([N+](=O)[O-])n1CC(C)O (stereo unspecified) | inactive
Cc1nc2n(c(=O)c1CCN1CCC(c3noc4cc(F)ccc34)CC1)CCCC2 | inactive
N[C@@H](Cc1cc(I)c(Oc2cc(I)c(O)c(I)c2)c(I)c1)C(=O)O | inactive
